Results on 6 compounds are retold here after ChEMBL document CHEMBL1961873, “Compounds: GSK PKIS; Assays: Nanosyn kinase panel” (2012).

The target of test [1] is Tyrosine-protein kinase receptor UFO (Homo sapiens) (UniProt P30530). The following applies: at 1 µM.
In test [2] the target is Tyrosine-protein kinase Blk (Homo sapiens) (UniProt P51451). As to conditions: at 0.1 µM.
Test [3] shares this target. As to conditions: at 1 µM.
Test [4] has as its target T1, Cytoplasmic tyrosine-protein kinase BMX (Homo sapiens) (UniProt P51813).
T1 sequence (whole entry): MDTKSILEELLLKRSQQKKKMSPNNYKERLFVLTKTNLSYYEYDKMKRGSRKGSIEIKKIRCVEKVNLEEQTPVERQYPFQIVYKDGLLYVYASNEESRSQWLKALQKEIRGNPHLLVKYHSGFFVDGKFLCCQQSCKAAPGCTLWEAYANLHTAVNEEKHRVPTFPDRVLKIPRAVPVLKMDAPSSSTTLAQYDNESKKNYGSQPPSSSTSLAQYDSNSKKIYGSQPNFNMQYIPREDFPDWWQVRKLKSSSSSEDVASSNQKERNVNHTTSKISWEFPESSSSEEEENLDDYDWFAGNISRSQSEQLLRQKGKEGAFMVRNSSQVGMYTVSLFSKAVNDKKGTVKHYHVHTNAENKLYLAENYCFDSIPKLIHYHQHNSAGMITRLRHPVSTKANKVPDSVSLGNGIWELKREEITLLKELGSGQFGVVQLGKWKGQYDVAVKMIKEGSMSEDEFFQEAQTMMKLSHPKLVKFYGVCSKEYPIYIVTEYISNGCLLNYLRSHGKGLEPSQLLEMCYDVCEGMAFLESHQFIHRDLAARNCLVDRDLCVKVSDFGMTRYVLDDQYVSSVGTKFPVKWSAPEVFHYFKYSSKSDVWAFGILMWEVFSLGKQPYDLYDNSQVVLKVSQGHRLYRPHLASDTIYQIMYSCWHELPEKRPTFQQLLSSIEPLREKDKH
The following applies: at 0.1 µM.

Test [5] has as its target T1, Cytoplasmic tyrosine-protein kinase BMX (Homo sapiens). The following applies: at 1 µM.
Test [6] has as its target Protein-tyrosine kinase 6 (Homo sapiens) (UniProt Q13882). As to conditions: at 0.1 µM.
Test [7] has the same target. As to conditions: at 1 µM.
Test [8] has as its target Tyrosine-protein kinase BTK (Homo sapiens) (UniProt Q06187). As to conditions: at 0.1 µM.
The target is the same in test [9]. The following applies: at 1 µM.
The target of test [10] is Tyrosine-protein kinase CSK (Homo sapiens) (UniProt P41240). As to conditions: at 0.1 µM.
Sequence of Tyrosine-protein kinase CSK (Homo sapiens) (P41240 2-450 limits assumed): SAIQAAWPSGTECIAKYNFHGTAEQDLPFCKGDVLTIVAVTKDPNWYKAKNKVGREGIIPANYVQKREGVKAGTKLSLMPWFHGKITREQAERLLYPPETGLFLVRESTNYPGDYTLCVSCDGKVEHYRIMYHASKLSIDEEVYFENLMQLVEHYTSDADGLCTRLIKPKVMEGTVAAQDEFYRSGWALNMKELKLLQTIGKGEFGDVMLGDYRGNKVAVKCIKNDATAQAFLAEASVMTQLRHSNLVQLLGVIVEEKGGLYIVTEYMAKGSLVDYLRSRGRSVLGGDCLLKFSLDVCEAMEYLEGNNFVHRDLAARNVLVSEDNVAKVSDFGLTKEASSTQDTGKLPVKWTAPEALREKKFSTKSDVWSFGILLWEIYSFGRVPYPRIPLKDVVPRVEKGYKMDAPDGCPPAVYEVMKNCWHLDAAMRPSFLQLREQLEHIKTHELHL
Test [11] has the same target. As to conditions: at 1 µM.
For test [12], the target named is T2, Discoidin domain-containing receptor 2 (Homo sapiens) (UniProt Q16832).
T2 sequence (whole entry): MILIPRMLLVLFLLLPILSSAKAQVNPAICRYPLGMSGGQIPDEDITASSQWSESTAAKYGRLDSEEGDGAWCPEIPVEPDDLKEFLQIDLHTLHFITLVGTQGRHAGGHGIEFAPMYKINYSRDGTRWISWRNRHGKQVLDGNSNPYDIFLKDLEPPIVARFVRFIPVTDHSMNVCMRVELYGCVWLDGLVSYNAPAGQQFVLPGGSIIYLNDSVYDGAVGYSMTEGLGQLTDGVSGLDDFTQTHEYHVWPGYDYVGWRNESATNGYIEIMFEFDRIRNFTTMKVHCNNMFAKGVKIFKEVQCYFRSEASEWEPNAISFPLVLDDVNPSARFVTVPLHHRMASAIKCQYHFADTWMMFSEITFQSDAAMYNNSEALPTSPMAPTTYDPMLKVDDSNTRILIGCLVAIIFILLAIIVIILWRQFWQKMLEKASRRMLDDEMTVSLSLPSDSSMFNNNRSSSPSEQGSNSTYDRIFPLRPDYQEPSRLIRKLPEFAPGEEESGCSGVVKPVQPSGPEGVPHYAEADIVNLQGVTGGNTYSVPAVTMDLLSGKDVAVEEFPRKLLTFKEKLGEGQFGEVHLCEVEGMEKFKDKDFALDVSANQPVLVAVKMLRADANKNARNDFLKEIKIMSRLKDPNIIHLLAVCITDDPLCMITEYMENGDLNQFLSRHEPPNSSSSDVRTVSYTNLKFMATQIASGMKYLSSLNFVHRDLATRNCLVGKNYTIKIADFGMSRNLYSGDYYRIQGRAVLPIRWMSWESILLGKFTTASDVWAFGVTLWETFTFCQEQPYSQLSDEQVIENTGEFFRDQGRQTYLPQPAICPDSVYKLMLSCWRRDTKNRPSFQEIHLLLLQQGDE
As to conditions: at 0.1 µM.

Test [13] concerns the target T2, Discoidin domain-containing receptor 2 (Homo sapiens). As to conditions: at 1 µM.
Test [14] addresses Epidermal growth factor receptor (Homo sapiens) (UniProt P00533). The following applies: at 0.1 µM.
The target is the same in test [15]. The following applies: at 1 µM.
In test [16] the test system is Epidermal growth factor receptor (Homo sapiens), P00533 [L858R]. The following applies: at 0.1 µM.
Sequence of Epidermal growth factor receptor (Homo sapiens), P00533 [L858R] (P00533 whole entry L858R): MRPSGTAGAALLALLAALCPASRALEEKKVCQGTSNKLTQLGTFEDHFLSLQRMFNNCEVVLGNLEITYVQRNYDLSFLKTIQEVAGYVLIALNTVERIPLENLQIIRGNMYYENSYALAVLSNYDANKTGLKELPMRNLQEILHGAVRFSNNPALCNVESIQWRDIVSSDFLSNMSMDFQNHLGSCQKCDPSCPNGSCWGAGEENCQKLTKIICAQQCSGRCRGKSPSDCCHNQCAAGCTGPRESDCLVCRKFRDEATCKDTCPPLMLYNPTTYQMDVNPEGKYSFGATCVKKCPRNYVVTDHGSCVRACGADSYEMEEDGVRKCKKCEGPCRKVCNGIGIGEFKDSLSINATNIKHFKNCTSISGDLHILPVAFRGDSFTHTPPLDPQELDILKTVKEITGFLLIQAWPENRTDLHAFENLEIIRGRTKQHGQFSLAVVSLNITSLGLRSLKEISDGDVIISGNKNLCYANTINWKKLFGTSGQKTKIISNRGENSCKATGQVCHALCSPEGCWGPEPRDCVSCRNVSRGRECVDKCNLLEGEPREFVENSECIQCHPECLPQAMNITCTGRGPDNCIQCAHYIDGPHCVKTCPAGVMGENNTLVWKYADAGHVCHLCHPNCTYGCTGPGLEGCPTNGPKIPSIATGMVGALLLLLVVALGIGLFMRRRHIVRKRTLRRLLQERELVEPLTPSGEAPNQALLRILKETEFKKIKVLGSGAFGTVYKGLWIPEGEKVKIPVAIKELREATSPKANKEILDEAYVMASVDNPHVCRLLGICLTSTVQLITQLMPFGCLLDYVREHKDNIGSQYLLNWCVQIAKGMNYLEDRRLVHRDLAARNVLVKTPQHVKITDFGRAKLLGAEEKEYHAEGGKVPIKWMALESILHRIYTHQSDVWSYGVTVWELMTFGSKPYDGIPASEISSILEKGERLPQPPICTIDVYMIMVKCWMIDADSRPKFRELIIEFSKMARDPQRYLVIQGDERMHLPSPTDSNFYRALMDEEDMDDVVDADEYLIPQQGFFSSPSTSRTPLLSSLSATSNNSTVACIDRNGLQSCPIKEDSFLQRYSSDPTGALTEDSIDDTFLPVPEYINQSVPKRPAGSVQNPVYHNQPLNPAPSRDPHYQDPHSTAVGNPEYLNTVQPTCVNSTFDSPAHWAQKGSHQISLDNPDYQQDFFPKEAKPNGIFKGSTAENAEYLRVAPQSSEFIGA
The test system is the same in test [17]. The following applies: at 1 µM.
The subject of test [18] is Epidermal growth factor receptor (Homo sapiens), P00533 [L861Q]. The following applies: at 0.1 µM.
For test [19] the test system is unchanged. The following applies: at 1 µM.
Test [20] deals with Epidermal growth factor receptor (Homo sapiens), P00533 [T790M]. The following applies: at 0.1 µM.

Sequence of Tyrosine-protein kinase receptor UFO (Homo sapiens) (P30530 whole entry): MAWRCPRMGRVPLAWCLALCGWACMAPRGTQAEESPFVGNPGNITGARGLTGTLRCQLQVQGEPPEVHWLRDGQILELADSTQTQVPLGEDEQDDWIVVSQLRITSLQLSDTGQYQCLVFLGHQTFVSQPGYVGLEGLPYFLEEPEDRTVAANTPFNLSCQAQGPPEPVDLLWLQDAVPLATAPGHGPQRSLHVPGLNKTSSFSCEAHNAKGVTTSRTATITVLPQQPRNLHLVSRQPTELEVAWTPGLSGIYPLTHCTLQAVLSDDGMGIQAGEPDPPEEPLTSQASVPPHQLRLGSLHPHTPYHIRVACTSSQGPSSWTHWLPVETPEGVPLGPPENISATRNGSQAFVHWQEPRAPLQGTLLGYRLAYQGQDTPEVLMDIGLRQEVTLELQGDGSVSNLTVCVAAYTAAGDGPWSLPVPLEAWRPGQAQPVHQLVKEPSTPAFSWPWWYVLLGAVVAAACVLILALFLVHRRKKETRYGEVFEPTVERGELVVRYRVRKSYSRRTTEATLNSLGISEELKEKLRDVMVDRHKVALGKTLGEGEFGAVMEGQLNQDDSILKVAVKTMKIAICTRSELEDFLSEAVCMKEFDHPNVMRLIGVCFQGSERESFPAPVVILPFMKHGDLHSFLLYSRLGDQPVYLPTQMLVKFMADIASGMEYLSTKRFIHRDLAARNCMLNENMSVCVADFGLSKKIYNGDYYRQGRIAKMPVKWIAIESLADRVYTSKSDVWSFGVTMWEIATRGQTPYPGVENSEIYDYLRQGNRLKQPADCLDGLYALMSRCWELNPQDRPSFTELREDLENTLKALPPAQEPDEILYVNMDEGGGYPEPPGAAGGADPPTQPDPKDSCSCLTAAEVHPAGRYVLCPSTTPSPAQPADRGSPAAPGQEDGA
Sequence of Epidermal growth factor receptor (Homo sapiens), P00533 [L861Q] (P00533 whole entry L861Q): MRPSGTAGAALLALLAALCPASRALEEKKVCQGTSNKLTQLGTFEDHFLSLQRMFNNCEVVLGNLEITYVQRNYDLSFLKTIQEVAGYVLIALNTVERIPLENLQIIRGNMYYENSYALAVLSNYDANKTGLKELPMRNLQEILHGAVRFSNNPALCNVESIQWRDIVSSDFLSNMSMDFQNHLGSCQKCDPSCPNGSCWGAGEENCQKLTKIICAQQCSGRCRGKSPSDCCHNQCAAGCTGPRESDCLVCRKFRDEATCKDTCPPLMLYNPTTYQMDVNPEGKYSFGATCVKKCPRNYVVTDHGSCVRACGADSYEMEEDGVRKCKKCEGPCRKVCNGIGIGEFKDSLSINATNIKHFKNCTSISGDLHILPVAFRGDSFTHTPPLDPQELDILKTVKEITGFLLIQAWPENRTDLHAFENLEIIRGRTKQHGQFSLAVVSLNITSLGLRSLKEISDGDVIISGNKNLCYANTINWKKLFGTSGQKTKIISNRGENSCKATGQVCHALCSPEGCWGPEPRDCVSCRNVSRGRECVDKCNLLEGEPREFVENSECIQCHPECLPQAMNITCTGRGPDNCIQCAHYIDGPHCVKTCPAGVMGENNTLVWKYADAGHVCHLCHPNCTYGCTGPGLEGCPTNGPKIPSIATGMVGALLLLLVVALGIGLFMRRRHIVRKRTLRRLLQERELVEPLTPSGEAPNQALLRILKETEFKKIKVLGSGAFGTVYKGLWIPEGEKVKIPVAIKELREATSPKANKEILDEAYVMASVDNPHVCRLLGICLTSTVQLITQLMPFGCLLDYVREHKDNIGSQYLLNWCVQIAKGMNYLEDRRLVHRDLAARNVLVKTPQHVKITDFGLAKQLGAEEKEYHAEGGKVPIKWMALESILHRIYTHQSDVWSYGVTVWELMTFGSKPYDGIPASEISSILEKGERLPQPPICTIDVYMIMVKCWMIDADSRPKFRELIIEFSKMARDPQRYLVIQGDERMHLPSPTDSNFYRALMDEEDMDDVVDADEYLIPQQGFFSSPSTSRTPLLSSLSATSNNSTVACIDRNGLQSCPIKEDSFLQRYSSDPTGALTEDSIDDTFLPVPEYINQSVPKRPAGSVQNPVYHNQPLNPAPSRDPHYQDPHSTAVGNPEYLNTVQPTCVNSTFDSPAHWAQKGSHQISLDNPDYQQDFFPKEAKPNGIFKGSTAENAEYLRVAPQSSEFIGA
Sequence of Tyrosine-protein kinase BTK (Homo sapiens) (Q06187 whole entry): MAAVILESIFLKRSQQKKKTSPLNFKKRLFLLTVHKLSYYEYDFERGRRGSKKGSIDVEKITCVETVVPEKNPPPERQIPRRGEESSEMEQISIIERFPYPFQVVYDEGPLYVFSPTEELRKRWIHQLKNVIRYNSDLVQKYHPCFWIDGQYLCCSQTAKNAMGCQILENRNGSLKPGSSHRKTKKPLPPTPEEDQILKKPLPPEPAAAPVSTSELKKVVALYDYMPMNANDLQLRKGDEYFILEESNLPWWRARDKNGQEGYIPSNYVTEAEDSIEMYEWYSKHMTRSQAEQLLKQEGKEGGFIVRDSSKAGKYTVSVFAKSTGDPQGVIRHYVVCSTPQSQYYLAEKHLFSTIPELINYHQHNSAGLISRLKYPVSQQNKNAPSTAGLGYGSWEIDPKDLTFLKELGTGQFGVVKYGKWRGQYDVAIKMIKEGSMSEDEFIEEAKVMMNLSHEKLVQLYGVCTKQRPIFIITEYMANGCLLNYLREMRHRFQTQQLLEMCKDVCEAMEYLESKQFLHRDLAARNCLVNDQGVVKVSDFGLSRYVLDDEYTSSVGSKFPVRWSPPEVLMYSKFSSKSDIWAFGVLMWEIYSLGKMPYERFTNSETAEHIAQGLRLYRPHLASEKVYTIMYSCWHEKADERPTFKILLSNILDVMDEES
Sequence of Protein-tyrosine kinase 6 (Homo sapiens) (Q13882 whole entry, looked up): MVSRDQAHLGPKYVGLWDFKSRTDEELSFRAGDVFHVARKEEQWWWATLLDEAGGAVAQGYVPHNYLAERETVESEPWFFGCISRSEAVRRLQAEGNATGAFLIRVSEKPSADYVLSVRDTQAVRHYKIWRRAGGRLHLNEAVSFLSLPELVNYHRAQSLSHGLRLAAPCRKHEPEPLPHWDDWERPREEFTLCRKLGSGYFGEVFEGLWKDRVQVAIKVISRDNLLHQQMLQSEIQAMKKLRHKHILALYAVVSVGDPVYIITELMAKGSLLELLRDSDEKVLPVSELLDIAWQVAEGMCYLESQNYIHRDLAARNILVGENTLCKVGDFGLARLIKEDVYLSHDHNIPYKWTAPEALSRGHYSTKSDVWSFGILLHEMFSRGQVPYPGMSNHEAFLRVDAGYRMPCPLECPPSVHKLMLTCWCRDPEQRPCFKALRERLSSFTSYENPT

Turning to `FC(F)(F)c1ccc(-c2nn3ncccc3c2-c2ccnc(Nc3ccc4c(c3)OCCO4)n2)cc1`, the inhibition in test [1] was 7.56%; in test [2], 3.74%; in test [3], 15.7%; in [4] it was 2.61%; in test [5], 0.4%; in [6], -0.58%. In addition, the inhibition in test [7] is 12%; in [8] it was 0.26%; in test [9] it was 7.22%; in test [10], -0.13%; in test [11] it was 6.46%; in test [12], 8.59%. Also, the inhibition in test [13] worked out at 24.9%; in test [14] it was 6.78%; in test [15], 19.2%; in test [16], 5.78%; in test [17], 40.1%; in test [18], 4.86%. Moreover, the figures for the inhibition in test [19] and in test [20] were 27.6% and 0.49%, respectively.

With `Cc1ccc2c(c1)/C(=N/Nc1ccc(S(N)(=O)=O)cc1)C(=O)N2`, the inhibition in [1] is 2.86%; in test [2], 0.29%; in test [3], 11.2%; in [4] it was 1.94%; in test [5] it was -0.8%; in [6] it was -3.49%. Besides, the inhibition in test [7] was -3.16%; in test [8], 0.42%; in test [9], 3.78%; in test [10], -2.97%; in [11], -6.97%; in test [12], -0.42%. Further, the inhibition is -0.71% in [13]; -0.37% in [14]; 0.75% in [15]; -1.56% in [16]; -1.97% in test [17]; -0.23% in test [18]. For the same compound, the inhibition in test [19] was -4.18%; in [20], -0.84%.

Turning to `Nc1nccc(-c2c(-c3ccc(F)cc3)ncn2CCCN2CCOCC2)n1`, the inhibition in test [2] turned out to be 2.93%; in [3], 5.42%; in test [4], 3.6%; in test [5] it was 2.77%; in test [6], 4.81%; in test [7], 10.8%. Besides, the inhibition in [8] is -0.92%; in test [9] it was -0.14%; in [10], 2.1%; in test [11], 2.85%; in test [12], -0.61%; in [13] it was -1.04%. Further, the inhibition in test [14] is -0.84%; in test [15] it was 6.38%; in test [16] it was 5.87%; in [17] it was 31.9%; in test [18], 4.34%; in test [19], 10.9%. The inhibition in test [20] worked out at 2.78%.

On to `Cc1nc(-c2ccccc2)n2nc(NCCCN3CCOCC3)ncc12`, for which the inhibition was -0.92% in test [1]; 2.04% in test [2]; 4.14% in test [3]; 3.56% in [4]; 5.57% in test [5]; -2.39% in [6]. Moreover, the inhibition in test [7] is 2.23%; in [8] it was 0.19%; in test [9], 0.66%; in [10] it was -0.24%; in [11], 1.69%; in [12], 1.13%. The inhibition in [13] was determined as 1.28%; in test [14], 5.65%; in test [15], 7.11%; in test [16] it was 1.69%; in test [17], 4.22%; in [18], 0.9%. For the same compound, the inhibition in [19] is 1.99%; in [20], -0.64%.

Consider `Cc1ccc(O)cc1Nc1ccnc2ccc(S(C)(=O)=O)cc12`, for which the inhibition in [2] amounted to 42.8%; in test [3], 91.4%; in [4], 76.5%; in test [5], 93.2%; in test [6], 95.3%; in test [7] it was 103%. Further, the inhibition came to 63.8% in [8]; 77.3% in test [9]; 70.3% in test [10]; 94.2% in [11]; 59.8% in test [12]; 79.7% in test [13]. Further, the inhibition in test [14] was determined as 12.7%; in test [15], 36.6%; in [16] it was 19.7%; in test [17], 72.1%; in [18], 8.5%; in test [19], 31.9%. The inhibition in test [20] is 3.11%.

Regarding `Cc1ccc(C(=O)NC2CC2)cc1-c1ccc2[nH]ncc2c1`, the inhibition in [1] was 6.55%; in [2] it was -1.8%; in test [3], -1.6%; in test [4], -2.64%; in test [5] it was -6.39%; in [6] it was -2.14%. Moreover, the inhibition is -3.93% in [7]; 0.06% in [8]; -1.33% in test [9]; -0.85% in [12]; -0.74% in test [13]; -1.17% in test [14]. In addition, the inhibition is 1.98% in test [15]; -1.88% in test [16]; -2.39% in test [17]; -0.66% in [18]; -1.04% in test [19]; -2% in [20].

By inhibition is commonly meant the relative decrease from the control value, in per cent.
